Assay results as given in the supplement of paper PMC6992640.
± gives the standard deviation of the averaged measurements.

Legend:
Experiment in all cases: cell viability (% of vehicle); higher = less cytotoxic
Conditions in all cases: 10 µM; 72 h
HCI01 = tested on: HCI01 (cells of a triple-negative basal-like breast cancer xenograft)
HCI03 = tested on: HCI03 (cells of an ER-positive luminal breast cancer xenograft)
HCI09 = tested on: HCI09 (cells of a triple-negative luminal androgen receptor type breast cancer xenograft)
HCI11 = tested on: HCI11 (cells of an ER-positive luminal breast cancer xenograft)
HCI13 = tested on: HCI13 (cells of an ER-positive luminal breast cancer xenograft)
HCI16 = tested on: HCI16 (cells of a triple-negative basal-like breast cancer xenograft)
UCD52 = tested on: UCD52 (cells of a triple-negative basal-like breast cancer xenograft)
WHIM2 = tested on: WHIM2 (cells of a triple-negative basal-like breast cancer xenograft)
WHIM30 = tested on: WHIM30 (cells of a triple-negative basal-like breast cancer xenograft)
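Also: PDX cells carrying CMV promoter-driven luciferase, viability read as total photon flux per second by IVIS imaging following D-luciferin, vehicle control 0.1% DMSO.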

| SMILES | cell viability (HCI01) | cell viability (HCI03) | cell viability (HCI09) | cell viability (HCI11) | cell viability (HCI13) | cell viability (HCI16) | cell viability (UCD52) | cell viability (WHIM2) | cell viability (WHIM30) |
| --- | --- | --- | --- | --- | --- | --- | --- | --- | --- |
| CCOc1nc2cccc(C(=O)OCc3oc(=O)oc3C)c2n1Cc1ccc(-c2ccccc2-c2nc(=O)o[nH]2)cc1 [Azilsartan Medoxomil] | 100 ± 6.8 | 162 | 107 ± 2.2 | 94.2 | 106 ± 14 | 124 | 111 ± 8.7 | 106 ± 18 | 127 ± 2.7 |
| CC(C(=O)O)c1cccc(Oc2ccccc2)c1 (configuration not stated) [Fenoprofen calcium hydrate] | 98.6 ± 19 | 104 | 94.2 ± 14 | 89 | 101 ± 6.6 | 120 | 85 ± 3.6 | 105 ± 1.2 | 139 ± 25 |
| CCC(CC)C(NC(C)=O)C1C(N=C(N)N)CC(C(=O)O)C1O (configuration not stated) [Peramivir] | 112 ± 9.2 | 110 | 91.2 ± 18 | 98 | 102 ± 20 | 78.9 | 81.6 ± 14 | 97.5 ± 6.7 | 136 ± 24 |
| Cc1nccn1CC1CCc2c(c3ccccc3n2C)C1=O.Cl (configuration not stated) [Ondansetron HCl] | 126 ± 18 | 123 | 93.6 ± 9.8 | 111 | 96.7 ± 2.7 | 104 | 80.3 ± 1 | 83.9 ± 22 | 128 ± 9.2 |
| Cl.Cl.O=C(O)COCCN1CCN(C(c2ccccc2)c2ccc(Cl)cc2)CC1 (configuration not stated) [Cetirizine DiHCl] | 111 ± 5.7 | 118 | 98.4 ± 0.98 | 103 | 147 ± 6.2 | 116 | 78.6 ± 6.7 | 90.1 ± 1.9 | 109 ± 7.9 |
| COCCCCC(=NOCCN)c1ccc(C(F)(F)F)cc1.O=C(O)C=CC(=O)O [Fluvoxamine maleate] | 120 ± 4.3 | 111 | 90.71 ± 0.25 | 93 | 94.6 ± 7.2 | 67.7 | 84.9 ± 8.5 | 69.3 ± 19 | 107 ± 4.1 |
| COc1ccc(C=Cc2cc(OC)c(OC)c(OC)c2)cc1OP(=O)([O-])[O-].[Na+].[Na+] [Fosbretabulin (Combretastatin A4 Phosphate (CA4P)) Disodium] | 185 ± 47 | 115 | 110 ± 35 | 115 | 41.7 ± 5.6 | 132 | 86 ± 16 | 111 ± 12 | 104 ± 5.7 |
| Cc1c(-c2cnccn2)ssc1=S [Oltipraz] | 89.2 ± 5.2 | 113 | 88.5 ± 4 | 66.1 | 89.8 ± 8.7 | 104 | 94.8 ± 9.3 | 91 ± 14 | 72.8 ± 2.9 |
| CN=C(NC#N)NCCSCc1nc[nH]c1C [Cimetidine] | 136 ± 22 | 124 | 93.85 ± 0.84 | 101 | 102 ± 16 | 115 | 88.1 ± 5.3 | 87.8 ± 19 | 120 ± 4.4 |
| Cc1ccc(C(=O)C(C)CN2CCCCC2)cc1.Cl (configuration not stated) [Tolperisone HCl] | 118 ± 20 | 118 | 101 ± 3.6 | 92.5 | 47.8 ± 8.8 | 109 | 92.3 ± 8.6 | 130 ± 6.4 | 110 ± 3.9 |
| CC(=O)SCC(Cc1ccccc1)C(=O)NCC(=O)OCc1ccccc1 (configuration not stated) [Racecadotril] | 106 ± 19 | 111 | 92.8 ± 9.8 | 93.3 | 114 ± 8.9 | 104 | 65.6 ± 16 | 92.8 ± 1.4 | 79.3 ± 9 |
| NCCCC(O)(P(=O)([O-])O)P(=O)(O)O.[Na+] [Alendronate sodium] | 102 ± 7.7 | 111 | 95.1 ± 18 | 97.3 | 97.6 ± 3.9 | 97.1 | 79 ± 5.8 | 93.7 ± 13 | 116 ± 8.4 |
| Cc1ccnc(NS(=O)(=O)c2ccc(N)cc2)n1 [Sulfamerazine] | 100 ± 36 | 131 | 88.41 ± 0.75 | 84.2 | 103 ± 8.7 | 111 | 86.8 ± 8.5 | 75.2 ± 10 | 99.5 ± 6 |
| Cc1c(O)cccc1C(=O)NC(CSc1ccccc1)C(O)CN1CC2CCCCC2CC1C(=O)NC(C)(C)C (configuration not stated) [Nelfinavir] | 117 ± 39 | 93.4 | 52.9 ± 40 | 97.2 | 89.3 ± 0.59 | 101 | 68.7 ± 4 | 89.2 ± 16 | 61.5 ± 6.5 |
| Nc1nc(F)nc2c1ncn2C1OC(COP(=O)(O)O)C(O)C1O (configuration not stated) [Fludarabine Phosphate (Fludara)] | 101 ± 16 | 134 | 98.1 ± 17 | 124 | 98.8 ± 10 | 106 | 98.2 ± 4.5 | 127 ± 32 | 115 ± 13 |
| Nc1nc(=O)c2c(CCc3ccc(C(=O)NC(CCC(=O)[O-])C(=O)[O-])cc3)c[nH]c2[nH]1.[Na+].[Na+] (configuration not stated) [Pemetrexed] | 94.1 ± 3.5 | 102 | 88.7 ± 10 | 92.9 | 105 ± 5.3 | 105 | 93.4 ± 13 | 95.2 ± 9.6 | 130 ± 10 |
| CCOc1ccc(Cc2cc(C3OC(CO)C(O)C(O)C3O)ccc2Cl)cc1 (configuration not stated) [Dapagliflozin] | 112 ± 8.7 | 113 | 89.6 ± 9.1 | 110 | 107 ± 18 | 128 | 78.8 ± 4.8 | 84 ± 6.9 | 103 ± 24 |
| Cl.O=C1CN2Cc3c(ccc(Cl)c3Cl)NC2=N1 [Anagrelide HCl] | 121 ± 3.8 | 140 | 103 ± 9.3 | 120 | 128 ± 11 | 103 | 84.4 ± 4.6 | 116 ± 3.4 | 98.1 ± 2.5 |
| COC(=O)C1CC2=CC(=O)CCC2(C)C23OC2CC2(C)C(CC[C@]24CCC(=O)O4)C13 (some centres not stated) [Epleremone] | 90.4 ± 5.2 | 105 | 100 ± 24 | 90.1 | 94.7 ± 9.2 | 116 | 100 ± 7.6 | 108 ± 4.6 | 114 ± 3.4 |

| SMILES | cell viability (HCI01) | cell viability (HCI03) | cell viability (HCI09) | cell viability (HCI11) | cell viability (HCI13) | cell viability (HCI16) | cell viability (UCD52) | cell viability (WHIM2) | cell viability (WHIM30) |
| --- | --- | --- | --- | --- | --- | --- | --- | --- | --- |
| CCCCOc1ccc(C(=O)CCN2CCCCC2)cc1.Cl [Dyclonine HCl] | 91.4 ± 36 | 110 | 98.2 ± 18 | 110 | 60.5 ± 2.6 | 88.6 | 90.6 ± 12 | 40 ± 16 | 129 ± 30 |
| CC(c1cc2ccccc2s1)N(O)C(N)=O (configuration not stated) [Zileuton] | 101 ± 13 | 136 | 105 ± 10 | 101 | 134 ± 24 | 128 | 112 ± 4 | 112 ± 21 | 134 ± 13 |
| CCN(CC)CC#CCOC(=O)C(O)(c1ccccc1)C1CCCCC1 (configuration not stated) [Oxybutynin] | 141 ± 10 | 130 | 132 ± 73 | 118 | 117 ± 17 | 134 | 82.9 ± 5.8 | 97.1 ± 30 | 148 ± 6.4 |
| CCCCCCOC(=O)N=C(N)c1ccc(NCc2nc3cc(C(=O)N(CCC(=O)OCC)c4ccccn4)ccc3n2C)cc1 | 94.2 ± 9.6 | 124 | 105 ± 7.4 | 111 | 118 ± 7.9 | 107 | 91.9 ± 7.3 | 107 ± 32 | 116 ± 11 |
| Cl.Clc1ccc2nsnc2c1NC1=NCCN1 [Tizanidine HCl] | 115 ± 7.6 | 125 | 95.5 ± 43 | 102 | 125 ± 25 | 100 | 84.3 ± 0.65 | 88.3 ± 14 | 117 ± 20 |
| Cn1cc[nH]c1=S [Methimazole] | 143 ± 11 | 119 | 130 ± 23 | 112 | 82 ± 21 | 126 | 100.1 ± 0.29 | 107 ± 2.4 | 139 ± 3.8 |
| Cn1nnc2c(C(N)=O)ncn2c1=O [Temozolomide] | 136 ± 12 | 125 | 105 ± 15 | 111 | 122 ± 17 | 136 | 97.8 ± 28 | 117 ± 5.3 | 107 ± 16 |
| Cc1ccc(S(=O)(=O)NC(=O)NN2CC3CCCC3C2)cc1 (configuration not stated) [Gliclazide] | 93.2 ± 72 | 143 | 90.8 ± 21 | 90.2 | 105 ± 4.1 | 122 | 95.6 ± 12 | 125 ± 8.1 | 125 ± 9.6 |
| O=C1c2ccccc2C(=O)C1c1ccccc1 [Phenindione] | 127 ± 33 | 142 | 104 ± 5.7 | 94.7 | 92.6 ± 26 | 114 | 104 ± 7.3 | 124 ± 13 | 159 ± 35 |
| Clc1ccc(C(Cn2ccnc2)OCc2csc3c(Cl)cccc23)c(Cl)c1.O=[N+]([O-])O (configuration not stated) [Sertaconazole nitrate] | 113 ± 34 | 85.1 | 53.6 ± 39 | 103 | 44.6 ± 5.4 | 103 | 107 ± 58 | 150 ± 36 | 123 ± 12 |
| NC(=O)N1c2ccccc2CC(=O)c2ccccc21 [Oxcarbazepine] | 91.5 ± 16 | 133 | 107 ± 16 | 98.9 | 104 ± 15 | 124 | 99.59 ± 0.42 | 91.2 ± 2.1 | 159 ± 3.8 |
| CCOC(=O)C(CCc1ccccc1)NC(C)C(=O)N1C(C(=O)O)CC2CCCC21 (configuration not stated) [Ramipril] | 77.7 ± 49 | 129 | 86.7 ± 4.7 | 91.6 | 115 ± 14 | 106 | 87.6 ± 5.9 | 90.8 ± 9.4 | 99.772 ± 0.035 |
| CCC(=C(CC)c1ccc(O)cc1)c1ccc(O)cc1 [Diethylstilbestrol] | 59.1 ± 40 | 95.7 | 61.4 ± 39 | 75.5 | 41 ± 12 | 107 | 78.3 ± 8.4 | 116 ± 51 | 83.8 ± 11 |
| CN1CCN(C2=Nc3ccccc3Oc3ccc(Cl)cc32)CC1.O=C(O)CCC(=O)O [Loxapine Succinate] | 117 ± 40 | 88.4 | 84.5 ± 17 | 84.4 | 64.9 ± 5.7 | 138 | 108 ± 6.8 | 104 ± 24 | 103 ± 6 |
| Cl.O=C1OC(CN2CCOCC2)CN1N=Cc1ccc([N+](=O)[O-])o1 (configuration not stated) [Furaltadone HCl] | 75.8 ± 23 | 153 | 46.7 ± 22 | 63.7 | 94.2 ± 14 | 97 | 135 ± 13 | 42.7 ± 10 | 96 ± 4.8 |
| CC(C)(C)c1cc(NC(=O)Nc2ccc(-c3cn4c(n3)sc3cc(OCCN5CCOCC5)ccc34)cc2)no1 [Quizartinib (AC220)] | 168 ± 27 | 112 | 81.5 ± 1.3 | 111 | 94 ± 17 | 127 | 146 ± 29 | 74.2 ± 3.8 | 193 ± 34 |
| CC(=O)O[C@H]1C(=O)[C@@]2(C)[C@H]([C@H](OC(=O)c3ccccc3)[C@]3(O)C[C@H](OC(=O)[C@H](O)[C@@H](NC(=O)c4ccccc4)c4ccccc4)C(C)=C1C3(C)C)[C@]1(OC(C)=O)CO[C@@H]1C[C@@H]2O [Paclitaxel (Taxol)] | 124 ± 7.2 | 92.4 | 95 ± 4.1 | 96.5 | 100 ± 8.8 | 156 | 66.2 ± 4.7 | 92.9 ± 12 | 114 ± 7.4 |
| CC(C)C(N)C(=O)OCC(CO)OCn1cnc2c(=O)nc(N)[nH]c21.Cl (configuration not stated) [Valganciclovir HCl] | 96.1 ± 5.7 | 104 | 90 ± 24 | 90.6 | 55.1 ± 2 | 111 | 120 ± 38 | 111 ± 28 | 138 ± 13 |
| O=S(=O)([O-])Oc1ccc(C(c2ccc(OS(=O)(=O)[O-])cc2)c2ccccn2)cc1.[Na+].[Na+] [Sodium Picosulfate] | 103 ± 33 | 119 | 102 ± 6 | 86.7 | 116 ± 6.3 | 117 | 90.71 ± 0.14 | 91.2 ± 20 | 101 ± 5.3 |
